Measured values: PubChem BioAssay AID1903 (Southern Research Specialized Biocontainment Screening …, 2009)
The whole screen tested about 310,000 compounds, of which about 1,200 (0.39%) were called active. The rule behind the calls is not given here. A selection follows. Results with a measured potency or affinity are listed apart.

target: Large T antigen (Simian virus 40) (UniProt P03070); assay: SV40 large T antigen inhibitors, biochemical (AID 1903); conditions: SV40 large T antigen ATPase/helicase inhibition assay; at 20 µM; stronger effect = higher value
Sequence (P03070 whole entry, looked up): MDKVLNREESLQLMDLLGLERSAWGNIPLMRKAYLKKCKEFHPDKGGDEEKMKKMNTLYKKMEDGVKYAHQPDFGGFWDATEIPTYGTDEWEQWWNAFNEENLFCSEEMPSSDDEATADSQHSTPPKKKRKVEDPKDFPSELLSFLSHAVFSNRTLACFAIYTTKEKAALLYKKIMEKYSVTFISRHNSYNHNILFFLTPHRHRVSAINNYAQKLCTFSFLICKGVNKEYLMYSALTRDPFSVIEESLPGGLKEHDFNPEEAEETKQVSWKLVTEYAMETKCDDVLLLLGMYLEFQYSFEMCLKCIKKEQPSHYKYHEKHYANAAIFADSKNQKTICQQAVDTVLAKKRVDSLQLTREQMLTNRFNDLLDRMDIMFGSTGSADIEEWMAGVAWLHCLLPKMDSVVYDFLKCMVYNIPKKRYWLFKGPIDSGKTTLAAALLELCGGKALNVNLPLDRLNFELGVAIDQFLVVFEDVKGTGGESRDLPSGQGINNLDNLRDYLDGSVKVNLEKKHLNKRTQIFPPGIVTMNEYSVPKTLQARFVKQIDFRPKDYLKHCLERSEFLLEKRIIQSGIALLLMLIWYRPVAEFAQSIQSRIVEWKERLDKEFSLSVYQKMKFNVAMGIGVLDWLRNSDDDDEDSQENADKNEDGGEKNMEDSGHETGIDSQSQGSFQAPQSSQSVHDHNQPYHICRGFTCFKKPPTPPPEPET

inhibition, inactive:
CCOc1ccc(NS(=O)(=O)c2ccc(N)cc2)cc1 2.32%, O=C(O)c1cccc2c1C(=O)c1ccccc1C2=O 2.63%, Nc1c(C(=O)O)ccc2c1C(=O)c1ccccc1C2=O 6.68%, CC(C)Oc1ccc(S(=O)(=O)N2CCOCC2)cc1NC(=O)C1CCC1 4.96%, COc1c(/C=N/Nc2ccc([N+](=O)[O-])cc2[N+](=O)[O-])c(C)nn1-c1ccccc1 -4.36%, Cc1nn(-c2ccccc2)c(N)c1Sc1ccc([N+](=O)[O-])cc1 -2.9%, C=CCn1cc(CN2CCC(C(=O)Nc3cccc(-c4cccc(F)c4)c3)CC2)c(C)n1 9.97%, CCN1C(=O)CC(N2CCC(Nc3ccc(F)cc3)CC2)C1=O (centres undefined) 0.22%, CCN1C(=O)CC(N2CCN(c3ccc(OC)cc3)CC2)C1=O (centres undefined) 27.7%, O=C(OCc1cn(Cc2ccccc2)nn1)c1ccccc1 7.89%, COc1ccc2nc(NC(=O)/C=C/c3ccc4c(c3)OCO4)sc2c1 5.17%, Cc1ccc(S(=O)(=O)N(C(=O)c2ccncc2)c2ccc(OC(=O)c3ccncc3)cc2)c(C)c1 23.4%, O=C(Oc1ccc(N(C(=O)c2ccncc2)S(=O)(=O)c2ccc(F)cc2)cc1)c1ccncc1 32%, C=CCN(c1ccccc1Cl)S(=O)(=O)c1cccc(C(=O)NCCc2ccc(OC)cc2)c1 5.14%, COc1ccccc1CNCC(O)Cn1c2ccccc2c2ccccc21 (centres undefined) 16%, CCN(CC)c1ccc(NC(=O)c2ccco2)c(C)c1 38%, CCN(CC)c1ccc(NC(=O)c2c(OC)cccc2OC)c(C)c1 24.5%, CCN(CC)c1ccc(NC(=O)c2cc(OC)cc(OC)c2)c(C)c1 19.6%, CCn1cc(C(=O)Nc2ccc(C)c([N+](=O)[O-])c2)cn1 2.51%, CCc1ccc(NC(=O)c2cccnc2)cc1 21.3%, CCN(CC)c1ccc(NC(=O)c2ccc3c(c2)OCO3)c(C)c1 22.6%, CCn1cc(C(=O)Nc2ccc(F)c(F)c2)cn1 16%, O=C(Nc1ccc(NC(=O)c2cccnc2)cc1)c1ccccc1 9.81%, O=C(CSc1nnc(Cc2ccccc2)n1Cc1ccco1)NC12CC3CC(CC(C3)C1)C2 3.4%, CN(C)C(=O)C1CCC(=O)N1Cc1cccs1 (centres undefined) 3.97%, COc1ccc(N=Cc2c(O)n(-c3ccc(OC)cc3)c(=O)c3ccccc23)cc1 17.6%, CCOc1ccccc1N1CC(C(=O)NCCOc2ccccc2OC)CC1=O (centres undefined) 3.13%, Cc1ccc(-c2nc(CS(=O)(=O)CC(=O)N3CCN(C)CC3)c(C)o2)cc1 6.58%, Cc1nc2scc(C)n2c(=O)c1S(=O)(=O)N1CCN(c2ccc([N+](=O)[O-])cc2)CC1 13.7%, CCc1ccc(N2CC(C(=O)NC3CC3)CC2=O)cc1 (centres undefined) 12.7%, Cc1ccccc1NC(=O)c1cccnc1 -1.13%, Cc1cc(F)ccc1NC(=O)c1cccnc1 3.85%, CCCOc1ccc(C(=O)N/N=C/c2ccc(-c3ccc(S(=O)(=O)Nc4ncccn4)cc3)o2)cc1 35.9%, CCOc1ccc(C(=O)N/N=C/c2ccc(-c3ccc(S(=O)(=O)Nc4ncccn4)cc3)o2)cc1 26.6%, Nc1ccc2oc(-c3cccs3)nc2c1 5.03%, c1ccc2[nH]c(CCCCc3nc4ccccc4[nH]3)nc2c1 5.68%, Nc1cccc(CCc2nc3cc4ccccc4cc3[nH]2)c1 21.5%, c1csc(-c2nc3ccccc3[nH]2)c1 -3.54%, Nc1ccc2nc(CCCCc3nc4ccccc4[nH]3)[nH]c2c1 32.7%, c1ccc2[nH]c(CCCc3nc4ccccc4[nH]3)nc2c1 12.5%, O=[N+]([O-])c1ccc2nc(CCCO)[nH]c2c1 -0.4%, OCCCc1nc2ccccc2[nH]1 13.1%, CCOC(=O)C1=C(COC(=O)/C=C/c2ccc(OC)cc2OC)NC(=O)NC1C (centres undefined) 3.33%, CCc1noc(C)c1C(=O)Oc1ccc(N(C)S(=O)(=O)c2ccccc2)cc1 12.4%, Cc1nn(-c2ccccc2)c(Cl)c1/C=N/NC(=O)c1ccnn1C 19.3%, O=C(O)c1ccc(/C=N/Nc2ccc(F)cc2F)cc1 9.08%, COc1cccc(CC(NC(C)=O)C(=O)NC2CCN(S(=O)(=O)c3ccc(NC(C)=O)cc3)CC2)c1 (centres undefined) 12.6%, COc1ccc(OC)c(N(CC(=O)NCc2ccccn2)S(C)(=O)=O)c1 5.82%, COc1ccc(/C=N/NC(=O)c2ccccc2OC)cc1COc1ccc(C)cc1 1.22%, O=C(c1ccc2c(c1)OCO2)N(c1ccc(F)cc1)C1C=CS(=O)(=O)C1 (centres undefined) -0.44%, CCOc1cc(/C=C/c2cc(C(=O)O)c3ccccc3n2)ccc1O 31%, CCOc1cc(/C=C/c2ccc3cccc([N+](=O)[O-])c3n2)ccc1O 3.61%, COc1ccc(/C=N/NC(=O)c2ccc(=O)n(C)c2)cc1OC 3.81%, CCC(=Nc1ccccc1OC)C1=C(O)CC(c2ccccc2)CC1=O (centres undefined) 2.58%, CCC(=NC)C1=C(O)CC(c2ccccc2)CC1=O (centres undefined) 3.84%, O=C1c2cccnc2C(=O)N1Cc1ccc(S(=O)(=O)NCc2ccco2)cc1 14.4%, N#C/C(=C\c1ccc(Br)s1)C(=O)N1CCN(c2ccccc2)CC1 7.79%, CN(C)C(CNC(=O)c1ccc2nc[nH]c2c1)c1ccccc1 (centres undefined) 12.7%, NC1=NC(=O)/C(=C/c2cccs2)S1 3.51%, NC1=NC(=O)/C(=C\c2cccs2)S1 16.2%, COc1cccc(C(=O)CN(C(=O)c2ccc(Cl)c(Cl)c2)N2C(=O)C3CCCCC3C2=O)c1 (centres undefined) 24.4%, COc1ccccc1C(=O)COC(=O)CCCN=C1NS(=O)(=O)c2ccccc21 11.1%, Nc1cc(-c2ccc(Br)cc2)[nH]n1 8.97%, Oc1ccc(Br)cc1-c1cc(-c2ccccc2)n[nH]1 23.6%, O=C1c2ccccc2CC1Sc1nnc(-c2ccccn2)o1 (centres undefined) 13.2%, CCC(Sc1nnnn1-c1ccccc1)C(=O)NC(C)c1ccccc1 (centres undefined) 1.1%, Cc1ccc(Nc2ccccc2)cc1 9.98%, c1ccc(Nc2ccccc2)cc1 12.1%, CN(Cc1nc(-c2cnccn2)no1)CC(O)c1ccccc1 (centres undefined) 9.11%, C/C(=N\NC(=O)CSc1nnc(C)s1)c1ccc(O)cc1 26.9%, C/C(=N\NC(=O)CSc1nc2ccccc2[nH]1)c1ccncc1 5.69%, COc1ccc(/C(C)=N\NC(=O)CSc2nnc(C)s2)cc1 4.01%, COc1cc(/C(C)=N\NC(=O)CSc2nc3ccccc3n2C)ccc1O 25.3%, Cc1ccc(CNC(=O)c2nn(C)c(C)c2[N+](=O)[O-])cc1 10.1%, O=S(=O)(NCC1CCCN(Cc2ccccc2O)C1)c1cccc2cccnc12 (centres undefined) 21.3%, S=C(NCCSCc1c(Cl)cccc1Cl)Nc1ccccc1 3.66%, O=C(NC(NC1CCS(=O)(=O)C1)C(Cl)(Cl)Cl)c1cccc(Cl)c1 (centres undefined) 26%, S=C(NCc1cccnc1)Nc1ccc2c(c1)OCO2 9.73%, c1cc(CNc2ccc3c(c2)OCO3)ccn1 25.9%, O=C(COC(=O)c1ccc2ccccc2n1)NCc1ccccc1 6.87%, COc1cccc(NC(=O)COC(=O)COc2ccccc2[N+](=O)[O-])c1 7.61%, O=C(COC(=O)COc1ccccc1[N+](=O)[O-])Nc1cccc(Br)c1 -10.5%, O=C(COC(=O)c1cccs1)Nc1ccccc1 -1.96%, CCN(c1ccc(NC(=O)COC(=O)c2cccs2)cc1)C(C)C 25.9%, CCN(CC)c1ccc(NC(=O)COC(=O)/C=C/c2nc3ccccc3s2)cc1 37.1%, CCCCCSc1nnc2c(n1)OC(C)N(C(C)=O)c1ccccc1-2 (centres undefined) 5.71%, N#Cc1nc(COc2ccccc2Cl)oc1NCc1ccco1 15.3%, Cc1cc(C)nc(SCCC(=O)Nc2ccccc2)n1 -11.3%, COc1cccc2cc(C(=O)NNC(=O)c3ccc(Br)cc3)c(=O)oc12 -2.17%, COc1ccc(/C=C/C(=O)Nc2cc(S(=O)(=O)N3CCCCC3)ccc2N2CCCCC2)cc1OC -6.48%, CC/C(=C\C(=O)c1ccncc1)Nc1ccc(Br)cc1 14.6%, Cc1nonc1C(=O)N/N=C/c1ccccc1 -0.19%, O=C(COc1ccccc1C(=O)N/N=C\c1ccc(O)c(O)c1)N/N=C/c1ccc(O)c(O)c1 2.12%, COc1ccc2c(c1)c(C(=O)N/N=C/c1cccc(O)c1)c(C)n2C 14.4%, Cc1nonc1C(=O)N/N=C/c1cccc(O)c1 8.34%, COc1ccc2c(c1)c(C(=O)N/N=C/c1ccc(OC)c(OC)c1)c(C)n2C 13.7%, C=C1CC(C(=O)N/N=C/c2ccccc2)C1 5.07%, CC(C)(C)c1ccc(/C=N/NC(=O)C2CCCC2)cc1 13.3%, O=C(N/N=C/c1cccc(O)c1)N/N=C/c1cccc(O)c1 18.6%
